The text below walks through data of PubChem BioAssay.

Molecules are shown by their SMILES. Several values for one entry are separate records, joined by “and”; a condition that tells them apart may be missing. Equal values may be shown once. For some of these results: Entries with a potency or affinity are not part of this list. Some compounds were tested as several samples or in several runs, with calls that do not always agree. Activity calls are given as the source filed them. Unless noted, the rule behind the calls is not given here.

Assay [1] is described as follows: modulation of C. elegans fzo-1 (AID 1259413).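 Note: fzo-1 mutant C. elegans worms in liquid wells.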 To be noted: C. elegans fzo-1 modulator screen, mean read-out; stronger effect = higher value.
For assay [2], the target named is Mitogen-activated protein kinase 7 (Homo sapiens) (UniProt Q13164). Briefly: Gal4-ERK5 driven luciferase induction – cell-based, HTS, primary screen (AID 1508626;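 active = luciferase signal above three times the same-plate solvent-only control wells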;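 note: luciferase driven by Gal4-ERK5 fusion binding five Gal4 sites before minimal TATA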). To be noted: HeLa Gal4-ERK5 transactivation, 18 h, at 5 µM, stronger effect = higher value.
Mitogen-activated protein kinase 7 (Homo sapiens), sequence (Q13164 whole entry, looked up, the tested form may be a part): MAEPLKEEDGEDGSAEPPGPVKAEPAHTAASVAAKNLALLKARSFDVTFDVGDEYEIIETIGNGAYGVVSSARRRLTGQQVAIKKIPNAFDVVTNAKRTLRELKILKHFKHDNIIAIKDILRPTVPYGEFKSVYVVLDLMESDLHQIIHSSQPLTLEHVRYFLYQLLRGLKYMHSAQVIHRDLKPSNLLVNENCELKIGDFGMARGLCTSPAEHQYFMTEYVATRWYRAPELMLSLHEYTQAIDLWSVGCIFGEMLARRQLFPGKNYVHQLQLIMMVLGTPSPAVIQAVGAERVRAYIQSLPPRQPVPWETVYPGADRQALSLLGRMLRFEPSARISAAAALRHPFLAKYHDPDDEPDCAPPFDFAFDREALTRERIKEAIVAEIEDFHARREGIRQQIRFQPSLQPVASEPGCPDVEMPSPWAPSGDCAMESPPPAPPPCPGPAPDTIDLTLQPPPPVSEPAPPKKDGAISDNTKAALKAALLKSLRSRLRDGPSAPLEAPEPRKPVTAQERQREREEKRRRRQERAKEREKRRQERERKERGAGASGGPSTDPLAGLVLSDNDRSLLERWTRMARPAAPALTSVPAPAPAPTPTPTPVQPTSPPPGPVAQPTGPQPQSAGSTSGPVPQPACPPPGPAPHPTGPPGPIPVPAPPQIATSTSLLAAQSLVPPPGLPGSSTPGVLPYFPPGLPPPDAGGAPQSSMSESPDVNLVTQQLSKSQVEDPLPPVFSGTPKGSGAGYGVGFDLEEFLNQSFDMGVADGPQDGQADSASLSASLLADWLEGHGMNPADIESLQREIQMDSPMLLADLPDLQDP
A short description of assay [3]: galactose survival enhancers in mitochondrial complex I cybrids – cell-based, galactose medium, ATP luminescence, primary screen (AID 1645843;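 active = z-score of at least 1.8 in each of two replicates, scored against plate mean and spread of sample wells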;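 note: positive z means more ATP and so rescue of galactose-driven cybrid death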). To be noted: complex I mutant cybrid cells, 72 h, stronger effect = higher value.
The nature of assay [4]: growth inhibition, single agents and combos, ICB984, cell-based, cisplatin or BGB combos, synergistic combos for chromothripsis tumors (AID 1671451).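 Note: cells exposed for 96 hours before readout; 0% = vehicle DMSO and 100% = killing by high DMSO.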 To be noted: ICB984 medulloblastoma cells, drug combinations, stronger effect = higher value.
A further assay deals with R275C/beta1. Briefly: BK channel mutant inhibitors and activators – cell-based, U2OS BacMam, thallium flux, beta subunits, selectivity assay, profiling panel (AID 1259406;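 active = thallium flux through the channel raised or lowered by more than 3 SD from vehicle-only wells, actives on both sides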;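 note: initial slope of Thallos dye fluorescence rise after thallium is added; log ratio against the mean of 0.3% DMSO vehicle wells on the same plate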). To be noted: U2OS BacMam BK variants, at 30 µM.
The test system of the next assay is R275C/beta2Delta. Described as above. To be noted: U2OS BacMam BK variants, at 30 µM.
For a further assay, the system named is R275C/beta4. Described as above. To be noted: U2OS BacMam BK variants, at 30 µM.
The test system of another assay is R275C/Slo1WT/beta2. Described as above. To be noted: U2OS BacMam BK variants, at 30 µM.
A short description of assay [5]: blockers of polyQ-driven CASP3 activation – cell-based (AID 1583). To be noted: polyglutamine-induced caspase-3 activation, cell assay; stronger effect = higher value;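 tested at 10 µM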.
The nature of assay [6]: yeast 75Q aggregation reduction – 75Q-TubU reporter (AID 1593). To be noted: Yeast 75Q polyglutamine aggregation reporter.
Assay [7] in a line: restoration of touch response, mutant HTT neurons – whole organism, C. elegans mechanosensory neurons, N-terminal huntingtin (AID 1599). To be noted: C. elegans polyQ-huntingtin mechanosensory neurons, stronger effect = higher value.
The nature of assay [8]: blockers of cytochrome c efflux from mitochondria – biochemical, purified mitochondria (AID 1603).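 Note: mouse liver mitochondria challenged with calcium chloride; signal normalized to the plate average as 100%.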 To be noted: stronger effect = lower value.
A short description of assay [9]: polyglutamine aggregate formation blockers (AID 1604). To be noted: polyglutamine-induced protein aggregation inhibition assay; stronger effect = higher value; tested at 2.5 µM.
Assay [10] is described as follows: glutamate transport activators, MN-1 cells, MN-1 cell line (AID 1612).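 Note: tested at 1 µM final; 0% = mean of DMSO vehicle wells on each plate; positive means more glutamate uptake than control and negative means less.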 To be noted: MN-1 motor neuron cells, stronger effect = higher value.
A short description of assay [11]: 75Q-TubH aggregate inhibition, S. cerevisiae, yeast (AID 1616). To be noted: S. cerevisiae 75Q-TubH polyglutamine aggregation suppression; stronger effect = higher value.
Assay [12] is described as follows: compounds altering viability of human ES cells (AID 493140).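 Note: cells exposed to compounds for four days before counting.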 To be noted: human embryonic stem cell survival screen; stronger effect = higher value.
Assay [13] is described as follows: signal quenchers or enhancers, Cy5 substrate/SSB – biochemical, NIH Clinical Collection, E. coli SSB, artefact control for HCV NS3 helicase inhibitor project (AID 743268). To be noted: Cy5-oligo bound E. coli SSB, fluorescence interference.
For assay [14], the system named is Hepatitis C virus NS3 helicase. Briefly: blockers of NS3h binding to DNA – biochemical, fluorescence polarization, NIH Clinical Collection, primary screen (AID 743270). To be noted: NS3 helicase binding to Cy5-dT15 DNA, stronger effect = higher value, concentration not given here.
Assay [15] concerns the target Single-stranded DNA-binding protein (Escherichia coli (strain K12)) (UniProt P0AGE0). Briefly: SSB-ssDNA binding inhibitors – biochemical, fluorescence polarization, NIH Clinical Collection, counter-screen for HCV NS3 helicase inhibitor project (AID 743271; in the data active = inhibition above about 28%). To be noted: E. coli SSB-DNA binding, stronger effect = higher value, concentration not given here. On the technique in general: Polarisation of emitted light reports the rotation of a fluorescent probe.

Assay [16] can be described thus: compounds distorting NS3 helicase fluorescence signal – biochemical, NIH Clinical Collection, artefact control for HCV NS3 helicase inhibitor project (AID 743272).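 Note: HCV NS3 helicase with a Cy5 labelled single stranded DNA probe.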 To be noted: fluorescence interference counterscreen, HCV NS3 helicase assay; stronger effect = lower value.
The mark [17] stands for this setting: measured here: 5 uM single agent, at 5 µM.

Consider `CCn1cc(C(=O)O)c(=O)c2cc(F)c(N3CCN(C)CC3)cc21`, for which, in assay [1], the mean signal is 261 (inactive). Moreover, the luciferase signal in assay [2] is 56 AU (inactive). Besides, the z-score in assay [3] is 0.7 (inactive) and 0.275 (inactive). Also, the inhibition in assay [4] (BGB IC20 combo, at 0.005 µM) was -18.1% and 6.69%; in assay [4] (BGB IC40 combo, at 0.005 µM), -42.4% and -0.345%; in assay [4] (BGB IC40 combo, at 0.05 µM) it was -41% and 23.4%; in [4] (at 0.5 µM), -41.8% (inactive) and -20.7% (inactive); in assay [4] (cisplatin combo, at 0.05 µM) it was -41% and 21.2%; in [4] (cisplatin combo, at 0.5 µM), -53.3% and -24%. For the same molecule, the inhibition in assay [4] (cisplatin combo, at 5 µM) was -34.1% and -14.2%; in [4] (setting [17]) it was -3.29% and -1.89%. For the same molecule, the log fold change Tl+ flux was 0.0145 (inactive) in the assay on R275C/beta1, -0.0279 (inactive) in the assay with R275C/beta2Delta, 0.00214 (inactive) in the assay with R275C/beta4 and 0.067 (inactive) in the assay on R275C/Slo1WT/beta2.

`COc1ccccc1OCC(O)COC(N)=O` (centres undefined): the inhibition in [5] was -7.05%; in [14], -1.36% (inactive); in assay [15], -1.24% (inactive). In addition, the score in assay [6] is 1.41. The molecule also gave a rescue above control in assay [7] of 1.68. Besides, in assay [8], the cytochrome c release ratio came out at 0.96. Moreover, the inhibition of aggregation in [9] was found to be 88.8%. Besides, the glutamate uptake change in [10] was -5.42%. The molecule further came in with an aggregation suppression score in [11] of 1.52. In addition, the survival in [12] is 33.1 (inactive). The fluorescence ratio in [13] and in assay [16] was 1 (inactive) throughout. In [1], the mean signal was 264 (inactive). The luciferase signal in assay [2] was 56 AU (inactive). In assay [3], the z-score was 0.945 (inactive). Besides, the log fold change Tl+ flux with R275C/beta1 was -0.013 (inactive); with R275C/beta2Delta, -0.018 (inactive); in the assay with R275C/beta4, 0.0404 (inactive); in the assay on R275C/Slo1WT/beta2 it was 0.0176 (inactive).

Take `Cc1onc(-c2c(Cl)cccc2Cl)c1C(=O)N[C@@H]1C(=O)N2[C@@H]1SC(C)(C)[C@@H]2C(=O)O`: the inhibition is 12.4% in [5], -2.27% (inactive) in assay [14] and -0.48% (inactive) in assay [15]. The same molecule came in with a score in [6] of 1.26. This molecule came in with a rescue above control in [7] of 8.15. In addition, the cytochrome c release ratio in assay [8] is 1.34. In assay [9], the inhibition of aggregation turned out to be 56.3%. In addition, in assay [10], the glutamate uptake change is -10.2%. This molecule came in with an aggregation suppression score in assay [11] of 1.09. Moreover, in assay [12], the survival was 4 (inactive). The fluorescence ratio is 0.97 (inactive) in assay [13] and 1.03 (inactive) in assay [16]. In [1], the mean signal was 230 (inactive). Moreover, the luciferase signal in [2] is 36 AU (inactive). For the same molecule, in assay [3], the z-score was 0.54 (inactive). For the same molecule, the log fold change Tl+ flux with R275C/beta1 was 4.8e-05 (inactive); with R275C/beta2Delta, 0.00693 (inactive); in the assay on R275C/beta4, -0.0254 (inactive); with R275C/Slo1WT/beta2, -0.0106 (inactive).

On to `O=c1[nH]cc(F)c(=O)[nH]1`, for which the inhibition in assay [5] is 7.47%; in assay [14], -3.18% (inactive); in assay [15], -0.48% (inactive); in assay [4] (BGB IC20 combo, at 0.005 µM), -34.1%; in assay [4] (BGB IC40 combo, at 0.005 µM) it was -27.4%; in [4] (BGB IC40 combo, at 0.05 µM), 5.15%. In addition, the inhibition is 0.32% (inactive) in assay [4] (at 0.5 µM); 5.15% in assay [4] (cisplatin combo, at 0.05 µM); 7.66% in assay [4] (cisplatin combo, at 0.5 µM); -4.18% in [4] (cisplatin combo, at 5 µM); -20.2% in assay [4] (setting [17]). The molecule also displayed a score in [6] of 0.35. Besides, the rescue above control in [7] was -13.1. Further, the cytochrome c release ratio in [8] amounted to 0.98. The same molecule gave an inhibition of aggregation in assay [9] of 41.6%. The glutamate uptake change in assay [10] is -1.19%. In [11], this molecule showed an aggregation suppression score of 0.203. The fluorescence ratio in assay [13] is 0.97 (inactive); in assay [16], 0.92 (inactive). The mean signal in [1] is 262 (inactive). Moreover, in assay [2], the luciferase signal was 80 AU (inactive). In addition, the z-score in [3] is 6.85 (active) and -1.25 (inactive) and 2.99 (active). The log fold change Tl+ flux with R275C/beta1 is 0.0262 (inactive); with R275C/beta2Delta, -0.0331 (inactive); in the assay on R275C/beta4 it was -0.0876 (inactive); in the assay on R275C/Slo1WT/beta2, 0.0575 (inactive).

What is called inhibition is the change of the read-out against control, counted positive when it falls.
